The source of these data is PubChem BioAssay (Tox21).

Unmarked numbers belong to inactive results. Results filed as inconclusive are left out. Active and inactive are the calls of the source. Calls follow the shape of the full dose curve.

Assay [1] has as its target Acetylcholinesterase (Homo sapiens) (UniProt P22303). Nature of the assay: Acetylcholinesterase (AChE) small molecule antagonists: colormetric cell-based qHTS assay (AID 1347395). Also: nearly all actives have a fitted effect of over 30% in size. Also: potency is read from the fitted curve at half-maximal effect. An outline of the steps:
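Colorimetric readout: DTNB quantifies thiocholine from acetylthiocholine hydrolysed by endogenous AChE of SH-SY5Y cells (2,000/well, plated overnight). Compound pretreatment 30 min, substrate incubation 90 min, both 37 C.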
In general terms: Quantitative high-throughput screening tests each substance at several concentrations.

The target is the same in assay [2]. Nature of the assay: Acetylcholinesterase (AChE) small molecule antagonists: enzyme-based qHTS assay (AID 1347397). Also: nearly all actives have a fitted effect of over 55% in size. The note with it: Potency: AChE enzyme activity inhibition; outcome: AChE enzyme activity inhibition. The essentials: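 Compound or DMSO vehicle was pin-transferred onto recombinant human AChE (50 mU/mL as dispensed) and left 30 min at room temperature. Acetylthiocholine with DTNB then started the reaction, read colorimetrically 10 min later.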

The target is the same in assay [3]. As to the kind of experiment: Acetylcholinesterase (AChE) small molecule antagonists: enzyme-based qHTS assay with human liver microsomes (AID 1347399). Also: nearly all actives have a fitted effect of over 60% in size. Particulars: Potency: qHTS inhibition; outcome: qHTS inhibition. The essentials: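 Recombinant human AChE (50 mU/mL in the enzyme mix) and human liver microsomes (0.25 mg/mL final) were preincubated with compound and NADPH (0.25 mg/mL final) for 30 min at 37 C. Acetylthiocholine/DTNB was then added; thiocholine was read colorimetrically after 10 min at room temperature.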
% is scaled to controls: 0 for no effect and ±100 for the full control effect.

Acetylcholinesterase (Homo sapiens), sequence (P22303 whole entry, looked up): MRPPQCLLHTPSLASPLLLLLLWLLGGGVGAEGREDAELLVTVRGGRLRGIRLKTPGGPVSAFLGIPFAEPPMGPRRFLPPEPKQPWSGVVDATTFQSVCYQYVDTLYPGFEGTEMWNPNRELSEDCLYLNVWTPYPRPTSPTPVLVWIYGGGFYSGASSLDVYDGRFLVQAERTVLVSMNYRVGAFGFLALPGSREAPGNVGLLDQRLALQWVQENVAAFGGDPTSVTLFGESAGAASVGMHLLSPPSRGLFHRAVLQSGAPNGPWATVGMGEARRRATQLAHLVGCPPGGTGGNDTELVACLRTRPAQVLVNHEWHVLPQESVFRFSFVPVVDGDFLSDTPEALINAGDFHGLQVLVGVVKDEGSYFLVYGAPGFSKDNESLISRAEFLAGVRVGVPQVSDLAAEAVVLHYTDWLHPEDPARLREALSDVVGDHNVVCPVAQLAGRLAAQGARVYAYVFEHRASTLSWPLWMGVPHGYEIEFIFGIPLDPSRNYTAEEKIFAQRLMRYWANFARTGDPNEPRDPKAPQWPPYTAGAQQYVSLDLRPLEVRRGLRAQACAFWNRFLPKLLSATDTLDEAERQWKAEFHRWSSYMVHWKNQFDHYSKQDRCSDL

Take `CC(C(O)c1ccc(O)cc1)N1CCC(Cc2ccccc2)CC1` (stereo unspecified): the Potency entry in assay [1], in assay [2] and in assay [3] was “inactive” in each case.
For `CN(CCOc1ccc(NS(C)(=O)=O)cc1)CCc1ccc(NS(C)(=O)=O)cc1`, the Potency in assay [1] was 17.4 µM (active). The Potency result in assay [2] and in assay [3] was “inactive” throughout.
Take `CN1C(=O)OC(C)(C)C1=O`: the Potency result in assay [1], in assay [2] and in assay [3] was “inactive” each time.
In the case of `CO[C@@H]1[C@@H](O[C@@H]2O[C@H](C)[C@@H](O[C@H]3C[C@@](C)(O)[C@@H](O)[C@H](C)O3)[C@H](N(C)C)[C@H]2O)[C@@H](CC=O)C[C@@H](C)[C@@H](O[C@@H]2CC[C@H](N(C)C)[C@@H](C)O2)/C=C/C=C/C[C@@H](C)OC(=O)C[C@H]1OC(C)=O`, the Potency result in assay [1], in assay [2] and in assay [3] was “inactive” in each case.
Turning to `CCCCCCCCCCCCCCCCCC(=O)OCCCCCCCCCCCCCC(C)C`, the Potency result in assay [1], in assay [2] and in assay [3] was “inactive” in each case.
Regarding `Cc1c(-c2ccccc2)oc2c(C(=O)OCCN3CCCCC3)cccc2c1=O`, the Potency result in assay [1], in assay [2] and in assay [3] was “inactive” each time.
`Cc1ccc2c(c1)CCCN2`: the Potency result in assay [1], in assay [2] and in assay [3] was “inactive” each time.
As to `CCC(Cc1ccccc1)(C(=O)c1ccc(N2CCOCC2)cc1)N(C)C` (stereo unspecified), the Potency entry in assay [1], in assay [2] and in assay [3] was “inactive” throughout.
With `N#CSc1ccc(N)c([N+](=O)[O-])c1`, the Potency entry in assay [1], in assay [2] and in assay [3] was “inactive” each time.
Take `Cc1ccnc(N)c1`: the Potency result in assay [1], in assay [2] and in assay [3] was “inactive” in each case.
Regarding `CCOC(=O)COc1ccc2c(c1)CC(NCC(O)c1cccc(Cl)c1)CC2` (stereo unspecified), the Potency entry in assay [1], in assay [2] and in assay [3] was “inactive” throughout.
Consider `OCCN1CCN(CC/C=C2/c3ccccc3Sc3ccc(C(F)(F)F)cc32)CC1`, for which the Potency entry in assay [1], in assay [2] and in assay [3] was “inactive” each time.
`CCO[C@@H]1O[C@H](C(COCc2ccccc2)OCc2ccccc2)[C@H](OCc2ccccc2)[C@H]1O` (stereo partly specified): the Potency entry in assay [1], in assay [2] and in assay [3] was “inactive” in each case.
In the case of `O=S(=O)(O)c1cc(S(=O)(=O)O)c2ccc3c(S(=O)(=O)O)cc(S(=O)(=O)O)c4ccc1c2c43`, the activity, negative = inhibition in assay [1] was -7.76% [at 23.6 µM]. The values for the activity change, negative = inhibition in assay [2] and in assay [3] were -5.03% [at 23.6 µM] and 2.76% [at 23.6 µM], respectively.
As to `NS(=O)(=O)c1cc2c(cc1C(F)(F)F)NC(Cc1ccccc1)NS2(=O)=O` (stereo unspecified), the Potency in assay [1] was 38.9 µM (active). In addition, the Potency entry in assay [2] and in assay [3] was “inactive” in each case.
As to `Nc1cc(C(F)(F)F)ccc1S`, the Potency entry in assay [1], in assay [2] and in assay [3] was “inactive” each time.
As to `CCN(CC)CCOc1ccc(C(O)(Cc2ccc(Cl)cc2)c2ccc(C)cc2)cc1` (stereo unspecified), the Potency entry in assay [1], in assay [2] and in assay [3] was “inactive” each time.
`O=C(CN1CCN(Cc2ccc3c(c2)OCO3)CC1)N1c2ccccc2Sc2ccccc21`: the Potency result in assay [1], in assay [2] and in assay [3] was “inactive” in each case.
Regarding `CC1=C(/C=C/C(C)=C\C=C\C(C)=C\C(=O)O)C(C)(C)CCC1`, the Potency entry in assay [1], in assay [2] and in assay [3] was “inactive” in each case.
In the case of `Cc1ccc(N)cc1S(=O)(=O)O`, the Potency result in assay [1], in assay [2] and in assay [3] was “inactive” throughout.
With `Cc1cc(CCN2CCN(c3nsc4ccccc34)CC2)cc2c1NC(=O)CC2(C)C`, the result in assay [1], in assay [2] and in assay [3] was inactive.
Regarding `CC(=O)[C@H]1CC[C@H]2[C@@H]3C=CC4=CC(=O)CC[C@@]4(C)[C@@H]3CC[C@]12C`, the Potency entry in assay [1], in assay [2] and in assay [3] was “inactive” throughout.
Consider `O=C1NC(=O)c2cccc3cccc1c23`, for which the Potency in assay [1] was 39.9 µM (active). Also, the Potency entry in assay [2] and in assay [3] was “inactive” each time.
As to `CC(C)C1OCCN1CCOC(=O)NCCCCCCNC(=O)OCCN1CCOC1C(C)C` (stereo unspecified), the Potency entry in assay [1], in assay [2] and in assay [3] was “inactive” throughout.
For the molecule `O=C(O)c1ccc(O)c(O)c1`, the Potency result in assay [1], in assay [2] and in assay [3] was “inactive” throughout.
For `Cc1oc(=O)oc1COC(=O)[C@@H]1N2C(=O)[C@@H](NC(=O)[C@H](N)c3ccccc3)[C@H]2SC1(C)C`, the Potency entry in assay [1], in assay [2] and in assay [3] was “inactive” throughout.
Take `Cc1nc(N)nc(N)c1-c1ccc(Cl)c(Cl)c1`: the Potency result in assay [1], in assay [2] and in assay [3] was “inactive” throughout.
With `CCc1cc(C2=C(C(=O)O)N(c3ccccc3C(F)(F)F)S(=O)(=O)c3ccccc32)cc2c1OCO2`, the Potency entry in assay [1], in assay [2] and in assay [3] was “inactive” in each case.
As to `CCC(Cl)CCC(Cl)C(Cl)CC(Cl)C(Cl)C(Cl)CCl` (stereo unspecified), the Potency entry in assay [1], in assay [2] and in assay [3] was “inactive” each time.
Turning to `OCc1c[nH]c2ccccc12`, the Potency result in assay [1], in assay [2] and in assay [3] was “inactive” in each case.
In the case of `N[C@@H]1CONC1=O`, the Potency result in assay [1], in assay [2] and in assay [3] was “inactive” each time.
Turning to `COc1c(N2C[C@@H]3CCCN[C@@H]3C2)c(F)cc2c(=O)c(C(=O)O)cn(C3CC3)c12`, the Potency entry in assay [1], in assay [2] and in assay [3] was “inactive” throughout.
Turning to `CCCCCCCCCCCCCC[P+](CCCC)(CCCC)CCCC` (tested in a mixture with another compound), the Potency entry in assay [1], in assay [2] and in assay [3] was “inactive” in each case.
Regarding `N#Cc1c(F)cccc1F`, the Potency entry in assay [1], in assay [2] and in assay [3] was “inactive” each time.
As for `OCCN1CCN(CCCN2c3ccccc3Sc3ccc(C(F)(F)F)cc32)CC1`, the Potency result in assay [1], in assay [2] and in assay [3] was “inactive” each time.
For `CC1(C)S[C@@H]2[C@H](NC(=O)C(c3ccccc3)S(=O)(=O)O)C(=O)N2[C@H]1C(=O)O` (stereo partly specified), the Potency entry in assay [1], in assay [2] and in assay [3] was “inactive” each time.
`CCN(CC)CCNc1ccc(CO)c2sc3ccccc3c(=O)c12`: the Potency entry in assay [1], in assay [2] and in assay [3] was “inactive” throughout.
In the case of `CC(C)(Cc1c[nH]c2ccccc12)NCC(O)COc1ccccc1C#N` (stereo unspecified), the Potency entry in assay [1], in assay [2] and in assay [3] was “inactive” in each case.
Turning to `CCN(CC)C(=O)N1CCN(C)CC1`, the Potency result in assay [1], in assay [2] and in assay [3] was “inactive” each time.
In the case of `CSc1ccc(C(=O)c2[nH]c(=O)[nH]c2C)cc1`, the Potency result in assay [1], in assay [2] and in assay [3] was “inactive” each time.
For `CC(C)=CCC/C(C)=C/C#N`, the Potency result in assay [1], in assay [2] and in assay [3] was “inactive” each time.
For the molecule `Cc1ccc(-c2ncc(Cl)cc2-c2ccc(S(C)(=O)=O)cc2)cn1`, in assay [1], the Potency is 27.5 µM (active). Further, the Potency entry in assay [2] and in assay [3] was “inactive” in each case.
